Records with an inconclusive call do not appear. Values without a mark were called inactive. The source made the active and inactive calls. The call rests on the fitted dose curve.
On the % scale 0 is the no-effect control and ±100 the full control effect; potency means the concentration at half of the fitted maximal effect.

The assay deals with Progesterone receptor (Homo sapiens) (UniProt P06401). Kind of assay: qHTS assay to identify small molecule agonists of the progesterone receptor (PR) signaling pathway (AID 1346784). Further: nearly all actives have a fitted effect of over 30% in size. The conditions noted are these: PR-UAS-bla HEK293T, beta-lactamase FRET ratio, 16 h; series mostly up to 92.4 µM; activation: at the top concentration. An excerpt: U.S. Tox21 Program National Center for Advancing Translational Sciences [NCATS] NIH Chemical Genomics Center [NCGC] U.S. Environmental Protection Agency [EPA] National Institutes of Environmental Health Sciences [NIEHS] National Toxicology Program [NTP] U.S. Food and Drug Administration [FDA] […] Endocrine disrupting chemicals (EDCs) and their interactions with steroid hormone receptors like PR causes disruption of normal endocrine function. To identify the compounds that activate PR signaling, a PR-UAS-bla GripTite cell line i.e. PR-UAS-bla HEK 293T (Invitrogen, Carlsbad, CA, USA) containing a beta-lactamase reporter gene under the control of an Upstream Activator Sequence (UAS) was used to screen Tox21 10K compound library.
Chain of Progesterone receptor (Homo sapiens) (P06401 whole entry, looked up): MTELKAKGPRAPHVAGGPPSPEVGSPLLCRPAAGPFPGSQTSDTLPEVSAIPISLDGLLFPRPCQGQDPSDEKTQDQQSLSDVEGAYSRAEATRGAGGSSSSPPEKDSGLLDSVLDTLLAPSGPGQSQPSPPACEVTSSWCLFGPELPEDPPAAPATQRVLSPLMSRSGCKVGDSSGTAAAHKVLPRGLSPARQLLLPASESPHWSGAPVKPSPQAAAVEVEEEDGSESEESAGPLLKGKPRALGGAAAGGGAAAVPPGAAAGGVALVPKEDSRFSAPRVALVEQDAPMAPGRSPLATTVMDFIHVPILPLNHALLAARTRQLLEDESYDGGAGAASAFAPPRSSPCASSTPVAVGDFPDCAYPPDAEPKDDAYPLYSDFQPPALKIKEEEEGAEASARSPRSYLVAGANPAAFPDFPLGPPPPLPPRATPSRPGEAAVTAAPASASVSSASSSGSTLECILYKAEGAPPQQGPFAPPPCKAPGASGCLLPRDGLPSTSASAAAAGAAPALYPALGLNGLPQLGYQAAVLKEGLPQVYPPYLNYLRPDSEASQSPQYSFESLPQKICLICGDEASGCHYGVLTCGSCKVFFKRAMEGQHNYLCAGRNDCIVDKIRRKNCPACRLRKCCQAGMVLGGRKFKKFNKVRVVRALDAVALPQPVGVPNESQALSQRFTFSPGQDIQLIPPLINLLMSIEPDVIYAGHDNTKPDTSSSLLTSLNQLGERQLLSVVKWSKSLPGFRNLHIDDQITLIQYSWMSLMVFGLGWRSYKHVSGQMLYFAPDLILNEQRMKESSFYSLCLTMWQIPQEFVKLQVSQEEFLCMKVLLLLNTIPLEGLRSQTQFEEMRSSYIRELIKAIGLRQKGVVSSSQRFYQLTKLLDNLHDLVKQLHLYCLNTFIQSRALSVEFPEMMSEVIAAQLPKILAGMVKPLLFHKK
Tox21 Assay Protocol Summary: PR-UAS-bla HEK 293T cells were dispensed at 3,000 cells/5 uL of assay medium containing 2% charcoal stripped FBS per well into black wall/clear-bottom 1536-well plates using a Multidrop Combi (ThermoFisher Scientific, Waltham, MA) dispenser. After the assay plates were incubated at a 37C and 5% CO2 for 6hr, 23 nL of compounds dissolved in DMSO, positive controls or DMSO only was transferred to the assay plate by a Pintool station (Kalypsys, San Diego, CA). The plates were incubated at 37C and 5% CO2 for 16hr. Then 1 uL of LiveBLAzer B/G FRET substrate was added using a BioRAPTR FRD (Flying Reagent Dispenser, Aurora Discovery, San Diego, CA). After the plates were incubated at room temperature for 2 hours, fluorescence intensity was measured by an Envision plate reader (PerkinElmer, Shelton, CT).
On the technique in general: In qHTS, concentration-response curves come from the screen itself.
Take `CC[N+](CC)(CC)CCOc1ccc(/C=C/c2ccccc2)cc1`: the “activation” value was 3.83% [at 42.5 µM]. Regarding `OC1CCC(C2CCCCC2)CC1` (stereo not given), the “activation” value was 2.31%.

For the molecule `CCc1cccc(CC)c1NC(=O)CN(CC(=O)O)CC(=O)O`, the “activation” value was -0.973% [at 42.5 µM]. Turning to `CCN1C(=O)c2ccccc2C1Nc1ccc(OCCN2CCCCC2)cc1` (stereo not given), the “activation” value is 0.104% [at 42.5 µM]. For `CCCCCCCCCCCC(=O)OCC(C)OC(=O)CCCCC(=O)O` (stereo not given), the “activation” value is -3.08% [at 42.5 µM].

Take `Clc1nnc(Cl)c2ccccc12`: the “activation” value is 36.9%. For `O=[N+]([O-])c1ccc(F)c(Cl)c1`, the Potency is 1090 nM (active). Regarding `CCCNCCC`, the “activation” value was -0.187%. With `C#CC1(O)CC[C@H]2[C@@H]3CCC4=CCCC[C@@H]4[C@H]3CC[C@@]21C` (stereo not given in full), the Potency was 486 nM (active). As to `C[C@H]1NCc2cc(-c3ccc4c(=O)c(C(=O)O)cn(C5CC5)c4c3OC(F)F)ccc21`, the activation is -1.22% [at 19 µM]. Regarding `Cc1c(C)c2c(c(C)c1OC(=O)c1cccnc1)CC[C@@](C)(CCC[C@H](C)CCC[C@H](C)CCCC(C)C)O2`, the “activation” value is -2.09% [at 42.5 µM]. Consider `O=C(O)O`, for which the Potency was 373 nM (active). For `O=C1CCCCCCCCCCCCCCCO1`, the “activation” value is -2.65%. Still for that read-out and setting: the figure for `COc1cc(/C=C/c2ccccc2)oc(=O)c1` is -4.28%; for `CC(C)CCCCCOC(=O)CCS` it is 5.39%; for `CCOC(=O)NNc1ccc(N(CC)CC(C)O)nn1` (stereo not given) it is -1.05% [at 42.5 µM]. For the molecule `ClCCl`, the “activation” value is -0.137%.

Take `CCN(CC)c1ccc2c(-c3ccc(S(=O)(=O)O)cc3S(=O)(=O)[O-])c3ccc(=[N+](CC)CC)cc-3oc2c1`: the “activation” value is -1.2%. The same measure, in the same setting: the value for `CCC(CC)(CC(=O)Nc1cccc(/C=C/c2nc(C3CCC3)cs2)c1)C(=O)O` was 0.0847% [at 42.5 µM].

Regarding `CCCCC(CC)CN1CN(CC(CC)CCCC)CC(C)(N)C1` (stereo not given), the “activation” value is -1.77% [at 42.5 µM].

Turning to `COC(=O)Nc1nc2ccc(C(=O)c3ccccc3)cc2[nH]1`, the “activation” value was 2.62% [at 42.5 µM]. For the molecule `CCCC[P+](C)(CCCC)CCCC`, the “activation” value is -2.19%. For the molecule `O=C1C(c2[nH]c3ccc(S(=O)(=O)O)cc3c2O)=Nc2ccc(S(=O)(=O)O)cc21`, the “activation” value was -0.848%.

For the molecule `CN(C)C(=O)COC(=O)Cc1ccc(OC(=O)c2ccc(N=C(N)N)cc2)cc1`, the “activation” value was 0.722% [at 42.5 µM]. As for `OC/C=C/CO`, the “activation” value was -0.321%. With `COC(=O)c1ccccc1OC`, the “activation” value was 0.321%. The same measure, in the same setting: the value for `Cc1ccc(C(=O)O)cc1` was -0.645%. As to `O=C(O)Cc1ccc2c(c1)C(=O)c1ccccc1CO2`, the “activation” value was 2.12% [at 42.5 µM]. For the molecule `CCCc1ccc(OCC(=O)N2CCN(C(=O)COc3ccc(CCC)cc3OC)CC2)c(OC)c1`, the “activation” value was 1.43% [at 42.5 µM].

For `C#C[C@]1(O)CC[C@H]2[C@@H]3[C@H](C)CC4=C(CCC(=O)C4)[C@H]3CC[C@@]21C`, the Potency was 18.8 nM (active). Take `CCCCCCOC(=O)C(C)CC` (stereo not given): the “activation” value was -3.05%. `Cc1c(C)c2c(c(C)c1O)CC[C@@](C)(CCC[C@H](C)CCC[C@H](C)CCCC(C)C)O2`: the “activation” value was -0.186%. The same measure, in the same setting: the figure for `CCOC(=O)Cn1cccc1-c1nc(-c2ccc(OC)cc2)c(-c2ccc(OC)cc2)s1` is 0.522% [at 42.5 µM]; for `CCC(C)n1ncn(-c2ccc(N3CCN(c4ccc(OC[C@H]5CO[C@](Cn6cncn6)(c6ccc(Cl)cc6Cl)O5)cc4)CC3)cc2)c1=O` (stereo not given in full) it is 0.794% [at 42.5 µM]; for `C1CCC(SSC2CCCCC2)CC1` it is 10.1%. On to `O=C(Oc1ccccc1)Oc1ccccc1`, for which the “activation” value is 0.142%. For the molecule `O=C1NC(=O)[C@@H]2CC=CC[C@H]12`, the “activation” value is -0.643%.

As for `Cc1cc(-c2ccc(N=Nc3cc(S(=O)(=O)O)c4ccccc4c3N)c(C)c2)ccc1N=Nc1cc(S(=O)(=O)O)c2ccccc2c1N`, the “activation” value is 0.761%. Still for that read-out and setting: the figure for `COC(=O)C1=C(C)NC(C)=C(C(=O)OCCN2CCN(C(c3ccccc3)c3ccccc3)CC2)C1c1cccc([N+](=O)[O-])c1` (stereo not given) is 12.4% [at 42.5 µM]; for `CC(C)(C)NSc1nc2ccccc2s1` it is 4.38%.

These data come from PubChem BioAssay (Tox21).
